These results are taken from the supplement of paper PMC3334620.

The full ranking holds about 33,000 sequences; the median of “E-score (-0.5 to 0.5)” is about -0.0034, and the highest 2% start at about 0.25. The full list was thinned out, with the highest values kept by preference.

The assay deals with T1, Yap3 (UniProt P38749).
T1 sequence: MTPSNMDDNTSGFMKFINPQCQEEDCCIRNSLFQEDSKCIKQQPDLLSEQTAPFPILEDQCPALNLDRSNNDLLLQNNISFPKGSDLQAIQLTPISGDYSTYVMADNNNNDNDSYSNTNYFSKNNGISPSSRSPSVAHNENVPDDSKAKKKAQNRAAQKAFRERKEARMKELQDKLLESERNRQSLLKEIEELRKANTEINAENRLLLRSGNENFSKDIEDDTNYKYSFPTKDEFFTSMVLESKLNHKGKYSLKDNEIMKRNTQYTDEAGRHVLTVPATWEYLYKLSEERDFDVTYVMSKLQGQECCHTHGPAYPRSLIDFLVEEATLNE
The assay can be described thus: PBM E-score (8-mer binding enrichment) (E-score (-0.5 to 0.5)); higher = stronger / more preferred TF binding. The following applies: protein concentration: 100 nM; construct: GST-full length. As for the experimental part:
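Universal 'all 10-mer' protein binding microarrays (Agilent AMADID 015681) probed with GST-tagged S. cerevisiae TFs (full-length or DBD) made by in vitro transcription/translation (PURExpress), about 100-200 nM. Bound TF was detected with fluorescent anti-GST. Each ungapped 8-mer (which stands for itself and its reverse complement) is scored by the PBM enrichment score (E-score), a modified Wilcoxon-Mann-Whitney statistic from -0.5 to +0.5, computed with the Universal PBM Analysis Suite. Scale: above 0.35 generally sequence-specific binding.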
Regarding ATCCAGTG, the “PBM E-score” value turned out to be 0.0972. With AATGCGAC the figure was 0.106. With AAAAGTAG the figure was 0.105; with GGCCCACA, -0.119. With CATATAAA, the “PBM E-score” value was determined as 0.183. In the case of CATTTATC, the “PBM E-score” value is 0.198. CTTTAAGA: the “PBM E-score” value came to 0.0783. In the case of AGACTGAA, the “PBM E-score” value worked out at -0.0205.

For the sequence AGAGCCAG, the “PBM E-score” value was -0.175.

Regarding GTCTAGCA, the “PBM E-score” value was 0.0493. With GCTGGCTA the figure was -0.196; with GGAGTAAA, 0.267; with CACCCATG, -0.014. With CTTGAAAC the figure was 0.177. On to GCATGATA, for which the “PBM E-score” value is 0.184.

TATGCGAA: the “PBM E-score” value was determined as 0.0891. Consider CGTAATCC, for which the “PBM E-score” value amounted to 0.285. With CGTGTGTA the figure was 0.172; with GCGTAAAA, 0.231.

For the sequence GATATACA, the “PBM E-score” value was 0.187. With ATTGCAAA the figure was 0.0883; with AGTAACGA, -0.0656; with GCGGAAAA, 0.245. With CACAACAA the figure was 0.0683; with ATTTCATA, 0.239. With CGGAAGAC the figure was -0.00677; with GCCTATGA, -0.134; with AAAGGTAA, 0.0127.

On to ACAAATAT, for which the “PBM E-score” value stood at 0.274. As to GGATTGGA, the “PBM E-score” value is 0.19. With ATTTCATC the figure was 0.269; with ACACTCGT, 0.00445; with AATTTTTA, 0.252. With TTCCCGAA the figure was 0.115; with GCTGCATA, 0.0463; with CAATGATA, 0.137. With CGATATTA the figure was 0.358. For the sequence CCAGGTCC, the “PBM E-score” value was -0.307.

In the case of ACAAGTAA, the “PBM E-score” value is 0.0548.

As for ATATTTGA, the “PBM E-score” value was 0.149. With AATTTACG the figure was 0.239; with CCTAATAC, 0.122. For the sequence AGTGGTAC, the “PBM E-score” value is 0.0484.

With AATTATGA, the “PBM E-score” value came out at 0.278. With GCTTCTCA the figure was -0.0894; with CGGCAGGC, -0.189. With TAACGATA the figure was 0.261. In the case of AGGTCGAT, the “PBM E-score” value worked out at 0.167. With ACAAATAA the figure was 0.225.

For GTTCATTA, the “PBM E-score” value was 0.259. In the case of GATTGCGA, the “PBM E-score” value is 0.108. Consider CCCAGCAC, for which the “PBM E-score” value amounted to -0.123. With CACGCTAA the figure was 0.0663; with AAGACAAC, 0.267. Turning to AATAACAG, the “PBM E-score” value worked out at 0.149. With ATTGAATC the figure was 0.0178; with CAAATATC, 0.285. As to CTATTACA, the “PBM E-score” value came to 0.163. With ACTAATTA the figure was 0.362; with AATTACGT, 0.308; with GGCCTTAC, -0.144. With AGAATGCG the figure was 0.0426; with CTTAATCA, 0.166.

In the case of AACTATTC, the “PBM E-score” value turned out to be 0.125.

As for ATTACGAC, the “PBM E-score” value turned out to be 0.269. With CTGCTCCA the figure was -0.0981; with CGAGCTGA, 0.081. Turning to CGACCAAA, the “PBM E-score” value amounted to 0.174. With CAGTCTAC the figure was -0.192. With ATGCATTC the figure was 0.0938; with AAATATGC, 0.00442; with GGATAAAA, 0.194. With AATAATAC the figure was 0.296; with ACCTAAAA, 0.0796; with CAGACAAC, 0.0898.

With AAGTATAT, the “PBM E-score” value is 0.135. With CTACTCTC the figure was -0.0538. As for ACCAGACC, the “PBM E-score” value is -0.206.

Turning to ATAGAGAT, the “PBM E-score” value was 0.166.

AGTAATTC: the “PBM E-score” value was found to be 0.235. In the case of ACCAAATG, the “PBM E-score” value is 0.0905. With TATATGAA the figure was 0.203; with TACATGTA, 0.255; with CTTGTCCA, -0.0307. For the sequence CATTTTCC, the “PBM E-score” value is 0.193.

As for ATTTTTAG, the “PBM E-score” value was -0.0279.

Regarding CTAAATAA, the “PBM E-score” value was determined as 0.155. With AATATTAA the figure was 0.346.
